Laboratory results from PubChem BioAssay (NCATS).
Inconclusive results are not listed. A call without a number means that no potency is given here. Active and inactive are the calls of the source. Unless noted, calls follow the shape of the dose curve; as a rule, active = well fitted curve in the direction sought with a large enough effect; inconclusive = small, poorly fitted or top-dose-only effect, or another doubt; inactive = no such curve, though single readings can be large; an effect the other way counts as inactive or inconclusive.

Key:
[1] = target: ATP-dependent 6-phosphofructokinase (Trypanosoma brucei brucei) (UniProt O15648); assay: qHTS Assay to Find Inhibitors of T. brucei phosphofructokinase: hit validation (AID 492961);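 also: luminescence reports ADP formed as PFK phosphorylates fructose-6-phosphate with ATP; series mostly up to about 51 µM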
Method in brief: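 Measures ADP output of PFK (1.25 nM) at 0.1 mM ATP, 0.5 mM F6P, pH 8.0 TEA buffer with 5 mM MgCl2. No-enzyme wells define full inhibition; uninhibited enzyme wells define zero.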

[2] = target: Ubiquitin carboxyl-terminal hydrolase 1 (Homo sapiens) (UniProt O94782); assay: Inhibitors of USP1/UAF1: Pilot qHTS (AID 504865);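 also: rhodamine fluorescence freed from ubiquitin-rhodamine substrate followed over time; top concentration of the series differs between compounds; nearly all actives have a fitted effect of over 35% in size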
Method in brief: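 In 50mM HEPES pH 7.8 containing 0.5mM EDTA, 1mM TCEP, 0.1 mg/ml BSA and 0.01% Tween-20, 1nM USP1/UAF1 is exposed to compound for 15 min, then Ub-Rho (150nM final) is added and fluorescence is read over time.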

[3] = target: Thyrotropin-releasing hormone receptor (Homo sapiens) (UniProt P34981); assay: qHTS for Small Molecule Agonists and Allosteric Enhancers of Human TRH Receptor: Validation Screen for Agonists (AID 493127;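 active = calcium activation more than 3 SD above the typical response in the agonist read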;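 also: intracellular calcium rise by fluo-8 fluorescence before TRH EC20 addition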); conditions: TRH receptor agonist cell assay; at 2 µM; active compounds read high
Method in brief: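 Kinetic fluorescence assay of agonist-induced calcium release: overnight-plated TRHR cells, room-temperature fluo-8 loading, baseline then compound addition with per-second reads.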

[4] = target: Galactokinase (Homo sapiens) (UniProt P51570); assay: qHTS Validation Assay for Inhibitors of Human Galactokinase (GALK) (AID 493189)
Method in brief: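 5 nM GALK / 100 uM galactose / 35 uM ATP, 20 mM HEPES pH8.0, 5 mM MgCl2, 60 mM NaCl, 1 mM DTT, 0.01% BSA (final). RT 1 h; Kinase-Glo Plus luminescence.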

[5] = Validation screen for small molecules that induce DNA re-replication in SW480 colon adenocarcinoma cells (AID 504364)
Method in brief: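 Hoechst-stained SW480 nuclei, imaged at 405 nm excitation after 48 hr compound exposure, were counted for elevated DNA content as the re-replication signal.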

[6] = target: DNA dC->dU-editing enzyme APOBEC-3G (Homo sapiens) (UniProt Q9HC16); assay: qHTS for inhibitors of Vif-A3G interactions: Validation (AID 588379)
Method in brief: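 Yellow fluorescence (Ex 488, Em 500-530) of Vif-coexpressing HeLa A3G-eYFP cells, scanned by Acumen cytometer, reports blocked A3G degradation. Cells plated at 700/well overnight at 37 deg C before compound addition, then a further overnight compound incubation at 37 deg C.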

ATP-dependent 6-phosphofructokinase (Trypanosoma brucei brucei), sequence (O15648 whole entry, looked up): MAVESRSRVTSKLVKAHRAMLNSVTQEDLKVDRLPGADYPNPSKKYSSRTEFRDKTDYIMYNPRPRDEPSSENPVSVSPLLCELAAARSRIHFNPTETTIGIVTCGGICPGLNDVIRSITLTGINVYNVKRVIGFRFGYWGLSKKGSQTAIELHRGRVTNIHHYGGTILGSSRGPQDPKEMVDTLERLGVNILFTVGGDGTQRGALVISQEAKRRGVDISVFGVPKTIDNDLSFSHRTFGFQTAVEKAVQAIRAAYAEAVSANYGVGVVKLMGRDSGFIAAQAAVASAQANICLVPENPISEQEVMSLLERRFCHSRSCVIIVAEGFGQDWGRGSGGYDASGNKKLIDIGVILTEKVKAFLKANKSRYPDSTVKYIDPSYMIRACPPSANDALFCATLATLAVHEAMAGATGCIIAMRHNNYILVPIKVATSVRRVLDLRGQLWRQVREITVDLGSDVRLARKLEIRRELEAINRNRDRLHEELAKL
Ubiquitin carboxyl-terminal hydrolase 1 (Homo sapiens), sequence (O94782 whole entry, looked up): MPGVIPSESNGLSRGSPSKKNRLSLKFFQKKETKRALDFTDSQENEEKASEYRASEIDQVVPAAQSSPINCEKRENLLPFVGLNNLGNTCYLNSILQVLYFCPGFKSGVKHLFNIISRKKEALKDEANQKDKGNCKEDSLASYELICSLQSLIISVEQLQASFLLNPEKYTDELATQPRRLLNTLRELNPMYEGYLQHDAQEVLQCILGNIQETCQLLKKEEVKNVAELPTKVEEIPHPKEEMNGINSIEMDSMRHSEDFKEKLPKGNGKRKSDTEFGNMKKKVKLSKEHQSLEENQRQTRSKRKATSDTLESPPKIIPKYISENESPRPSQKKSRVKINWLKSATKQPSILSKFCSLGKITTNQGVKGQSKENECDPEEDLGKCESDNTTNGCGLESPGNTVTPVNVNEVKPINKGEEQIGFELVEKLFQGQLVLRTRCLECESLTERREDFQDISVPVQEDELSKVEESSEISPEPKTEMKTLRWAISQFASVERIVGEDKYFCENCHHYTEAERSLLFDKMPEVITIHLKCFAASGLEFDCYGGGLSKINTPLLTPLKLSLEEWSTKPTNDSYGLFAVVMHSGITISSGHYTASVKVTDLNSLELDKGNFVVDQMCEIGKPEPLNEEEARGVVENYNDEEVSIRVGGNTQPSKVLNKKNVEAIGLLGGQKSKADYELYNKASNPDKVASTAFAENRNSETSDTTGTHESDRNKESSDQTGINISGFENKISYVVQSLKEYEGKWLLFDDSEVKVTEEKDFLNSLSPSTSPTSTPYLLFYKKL
DNA dC->dU-editing enzyme APOBEC-3G (Homo sapiens), sequence (Q9HC16 whole entry, looked up): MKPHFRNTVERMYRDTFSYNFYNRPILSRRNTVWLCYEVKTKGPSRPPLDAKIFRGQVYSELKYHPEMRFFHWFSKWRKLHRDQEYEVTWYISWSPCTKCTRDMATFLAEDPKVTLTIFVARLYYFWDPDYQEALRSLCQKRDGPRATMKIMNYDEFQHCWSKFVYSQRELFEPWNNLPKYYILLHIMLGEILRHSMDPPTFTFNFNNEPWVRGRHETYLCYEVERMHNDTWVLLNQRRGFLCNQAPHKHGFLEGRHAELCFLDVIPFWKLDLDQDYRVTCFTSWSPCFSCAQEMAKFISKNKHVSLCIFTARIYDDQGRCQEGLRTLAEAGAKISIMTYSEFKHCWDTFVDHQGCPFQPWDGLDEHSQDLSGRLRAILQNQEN
Galactokinase (Homo sapiens), sequence (P51570 whole entry, looked up): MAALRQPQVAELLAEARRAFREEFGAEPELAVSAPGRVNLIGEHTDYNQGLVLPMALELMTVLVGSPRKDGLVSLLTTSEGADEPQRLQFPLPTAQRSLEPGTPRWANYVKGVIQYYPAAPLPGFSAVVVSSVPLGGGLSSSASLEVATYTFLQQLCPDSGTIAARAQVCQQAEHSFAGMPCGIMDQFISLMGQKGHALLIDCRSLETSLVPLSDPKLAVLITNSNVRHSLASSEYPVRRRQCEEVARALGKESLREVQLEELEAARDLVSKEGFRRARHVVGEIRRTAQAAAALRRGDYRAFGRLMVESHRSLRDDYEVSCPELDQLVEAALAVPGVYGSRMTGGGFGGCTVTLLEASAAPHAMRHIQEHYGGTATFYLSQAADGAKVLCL
Thyrotropin-releasing hormone receptor (Homo sapiens), sequence (P34981 whole entry, looked up): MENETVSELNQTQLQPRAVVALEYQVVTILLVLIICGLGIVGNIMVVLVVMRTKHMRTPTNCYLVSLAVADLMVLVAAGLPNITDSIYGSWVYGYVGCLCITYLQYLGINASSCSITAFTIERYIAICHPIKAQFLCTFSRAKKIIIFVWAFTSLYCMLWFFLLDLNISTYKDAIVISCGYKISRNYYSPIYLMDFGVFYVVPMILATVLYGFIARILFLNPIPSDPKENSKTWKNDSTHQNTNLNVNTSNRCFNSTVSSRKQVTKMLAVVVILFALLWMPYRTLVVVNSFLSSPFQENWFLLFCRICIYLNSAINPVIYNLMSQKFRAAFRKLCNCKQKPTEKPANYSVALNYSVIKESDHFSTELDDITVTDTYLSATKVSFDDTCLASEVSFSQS

CC12CCC(C[N+](C)(CCC[N+](C)(C)C)C1)C2(C)C (stereo not given)
Potency [1]: inactive
Potency [2]: inactive

CCCCC(CC)COS(=O)(=O)O (stereo not given)
Potency [1]: inactive
Potency [2]: inactive

O=P(O)(O)OC[C@H]1O[C@](O)(COP(=O)(O)O)[C@@H](O)[C@@H]1O
Potency [1]: inactive
Potency [2]: inactive

CC(=O)N=c1sc(S(N)(=O)=O)nn1C
Potency [1]: inactive
Potency [2]: inactive

C[C@H](CCC(=O)O)[C@H]1CC[C@H]2[C@@H]3CC[C@@H]4C[C@H](O)CC[C@]4(C)[C@H]3C[C@H](O)[C@]12C
Potency [1]: inactive
Potency [2]: inactive

OC[C@H]1O[C@@](CO)(O[C@H]2O[C@H](CO)[C@@H](O)[C@H](O)[C@H]2O)[C@@H](O)[C@@H]1O
Potency [1]: inactive
Potency [2]: inactive

O=c1n(CC2CO2)c(=O)n(CC2CO2)c(=O)n1CC1CO1 (stereo not given)
Potency [1]: inactive
Potency [2]: inactive

O=[n+]1ccn([O-])c2ccccc21
Potency [1]: inactive
Potency [2]: inactive

CC(=O)Nc1ccc(OC(C)=O)cc1
Potency [1]: inactive
Potency [2]: inactive

CC(C)CCCC(C)NC(C)C (stereo not given)
Potency [1]: inactive
Potency [2]: inactive

COC(=O)[C@@H](N)CS
Potency [1]: inactive
Potency [2]: inactive

c1ccc2c(c1)OCC(CN1CCCCC1)O2 (stereo not given)
Potency [1]: inactive
Potency [2]: inactive

CC(C)(C)CC(C)(C)c1cc(Cc2cc(C(C)(C)CC(C)(C)C)cc(-n3nc4ccccc4n3)c2O)c(O)c(-n2nc3ccccc3n2)c1
Potency [1]: inactive
Potency [2]: inactive

CN1C(=O)OC(C)(C)C1=O
Potency [1]: inactive
Potency [2]: inactive

CNC(=O)[C@H](Cc1c[nH]c2ccccc12)NC(=O)[C@@H](CC(=O)NO)CC(C)C
Potency [1]: inactive
Potency [2]: inactive

C=CCOc1ccc(CC(=O)O)cc1Cl
Potency [1]: inactive
Potency [2]: inactive

CCN(CC)C(=S)S
Potency [1]: inactive
Potency [2]: inactive

CC1(C)S[C@@H]2[C@H](NC(=O)C3(N)CCCCC3)C(=O)N2[C@H]1C(=O)O
Potency [1]: inactive
Potency [2]: inactive

CCCCCCCCCC(=O)NO
Potency [1]: inactive
Potency [2]: inactive

CO
Potency [1]: inactive
Potency [2]: inactive

F[Si-2](F)(F)(F)(F)F
Potency [1]: inactive
Potency [2]: inactive

CN1CCc2c(c3ccccc3n2Cc2ccccc2)C1
Potency [1]: inactive
Potency [2]: inactive

CC(C)O
Potency [1]: inactive
Potency [2]: inactive

CCN(CC)CCC(=O)N1c2ccccc2Sc2ccc(Cl)cc21
Potency [1]: inactive
Potency [2]: inactive

CN(C)CCCSc1ccccc1NC(=O)/C=C/c1ccccc1
Potency [1]: inactive
Potency [2]: inactive

C[C@@](Cc1ccc(O)c(O)c1)(NN)C(=O)O
activation [3]: 0.562% (inactive)
outcome [4]: inactive
outcome [5]: inactive
Potency [2]: inactive
outcome [6]: inactive

CC(=O)Oc1cccc2c1C(=O)c1c(OC(C)=O)cc(C(=O)O)cc1C2=O
Potency [2]: inactive

NCC[C@H](O)C(=O)N[C@@H]1C[C@H](N)[C@@H](O[C@H]2O[C@H](CN)[C@@H](O)[C@H](O)[C@H]2O)[C@H](O)[C@H]1O[C@H]1O[C@H](CO)[C@@H](O)[C@H](N)[C@H]1O
Potency [2]: inactive

[O]=[Bi][O]C(=O)[O][Bi]=[O]
Potency [1]: inactive
Potency [2]: inactive

O=C(O)c1ccc(OCCn2ccnc2)cc1
Potency [2]: inactive
